# Laboratory results taken from PubChem BioAssay AID1159580 (chemical genetic matrix, 2015).
# The whole screen tested about 5,500 compounds, of which about 2,000 (36%) were called active. Inconclusive results (about 18%) are left out. This is one part of the list. A number with no mark means an inactive call. Cut-off read from the data, not from the text of the source: active = normalized growth mostly below about 0.91 (no sharp cut-off); inconclusive = no clear call, values can overlap the other calls; inactive = mostly above about 0.92.
# Assay: chemical genetic growth profiling, strain panel (AID 1159580);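 note: tested at 20 µM; growth read once vehicle control cultures reached saturation at 30 °C; 1 = growth at the plate median or of vehicle wells; lower values mean less growth of the strain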
# Details: growth OD
# [1] = S. cerevisiae deletion strains, locus YAL013W, strain DEP1, active compounds read low
# [2] = S. cerevisiae deletion strains, locus YBR229C, strain ROT2, active compounds read low
# [3] = S. cerevisiae deletion strains, locus YCL061C, strain MRC1, active compounds read low
# [4] = S. cerevisiae deletion strains, locus YDL101C, strain DUN1, active compounds read low
# [5] = S. cerevisiae deletion strains, locus YDL134C, strain PPH21, active compounds read low
# [6] = S. cerevisiae deletion strains, locus YDR150W, strain NUM1, active compounds read low
# [7] = S. cerevisiae deletion strains, locus YEL061C, strain CIN8, active compounds read low
# [8] = S. cerevisiae deletion strains, locus YGR078C, strain PAC10, active compounds read low
# [9] = S. cerevisiae deletion strains, locus YHR030C, strain SLT2, active compounds read low
# [10] = S. cerevisiae deletion strains, locus YHR087W, strain rtc3, active compounds read low
# [11] = S. cerevisiae deletion strains, locus YJR075W, strain HOC1, active compounds read low
# [12] = S. cerevisiae deletion strains, locus YKL190W, strain CNB1, active compounds read low
# [13] = S. cerevisiae deletion strains, locus YLR039C, strain RIC1, active compounds read low
# [14] = S. cerevisiae deletion strains, locus YLR058C, strain SHM2 (second series), active compounds read low
# [15] = S. cerevisiae deletion strains, locus YLR085C, strain ARP6, active compounds read low
# [16] = S. cerevisiae deletion strains, locus YLR262C, strain YPT6, active compounds read low
# [17] = S. cerevisiae deletion strains, locus YML094W, strain GIM5, active compounds read low
# [18] = S. cerevisiae deletion strains, locus YMR219W, strain ESC1, active compounds read low
# [19] = S. cerevisiae deletion strains, locus YMR263W, strain SAP30, active compounds read low
# [20] = S. cerevisiae deletion strains, locus YNL153C, strain GIM3, active compounds read low
# [21] = S. cerevisiae deletion strains, locus YNL298W, strain CLA4 (second series), active compounds read low
# [22] = S. cerevisiae deletion strains, locus YNL322C, strain KRE1, active compounds read low
# [23] = S. cerevisiae deletion strains, locus YNR030W, strain Alg12, active compounds read low
# [24] = S. cerevisiae deletion strains, locus YOL006C, strain TOP1, active compounds read low
# [25] = S. cerevisiae deletion strains, locus YPL055C, strain LGE1, active compounds read low
# [26] = S. cerevisiae deletion strains, locus YPL241C, strain CIN2, active compounds read low
# [27] = S. cerevisiae deletion strains, locus YPR135W, strain CTF4, active compounds read low
# [28] = S. cerevisiae strains, strain wild type, active compounds read low
# [29] = S. cerevisiae deletion strains, locus YJR043C, strain POL32, active compounds read low
# [30] = S. cerevisiae deletion strains, locus YMR307W, strain GAS1, active compounds read low
structure (smiles),measurement,setting,value
CC(C)(C)OC(=O)C(C)(C)S(=O)(=O)c1ccc(Cl)cc1,normalized growth,[1],1.01
same,normalized growth,[2],0.983
same,normalized growth,[3],0.979
same,normalized growth,[4],0.977
same,normalized growth,[5],0.995
same,normalized growth,[6],0.992
same,normalized growth,[7],1
same,normalized growth,[8],0.992
same,normalized growth,[9],0.955
same,normalized growth,[10],1.01
same,normalized growth,[11],0.973
same,normalized growth,[12],0.994
same,normalized growth,[13],0.958
same,normalized growth,[14],1.01
same,normalized growth,[15],1.05
same,normalized growth,[16],0.927
same,normalized growth,[17],0.987
same,normalized growth,[18],0.995
same,normalized growth,[19],0.992
same,normalized growth,[20],0.98
same,normalized growth,[21],1.02
same,normalized growth,[22],0.984
same,normalized growth,[23],0.983
same,normalized growth,[24],1.01
same,normalized growth,[25],1.02
same,normalized growth,[26],1.01
same,normalized growth,[27],1.04
same,normalized growth,[28],1
O=[N+]([O-])c1ccc(S(=O)(=O)c2ccc(Cl)cc2)cc1O,normalized growth,[1],0.82 (active)
same,normalized growth,[2],0.766 (active)
same,normalized growth,[4],0.715 (active)
same,normalized growth,[5],0.938
same,normalized growth,[6],0.811
same,normalized growth,[7],0.924
same,normalized growth,[8],0.81 (active)
same,normalized growth,[9],0.954
same,normalized growth,[10],0.692 (active)
same,normalized growth,[29],0.832 (active)
same,normalized growth,[11],0.64 (active)
same,normalized growth,[12],0.978
same,normalized growth,[13],0.723 (active)
same,normalized growth,[14],0.822 (active)
same,normalized growth,[15],0.947
same,normalized growth,[16],0.639 (active)
same,normalized growth,[17],0.94
same,normalized growth,[18],0.797 (active)
same,normalized growth,[19],0.814 (active)
same,normalized growth,[20],0.846 (active)
same,normalized growth,[21],0.915
same,normalized growth,[22],0.86 (active)
same,normalized growth,[23],0.94
same,normalized growth,[25],0.709 (active)
same,normalized growth,[26],0.934
same,normalized growth,[27],0.99
same,normalized growth,[28],0.952
O=[N+]([O-])c1ccc(S(=O)(=O)c2ccccc2)nc1S(=O)(=O)c1ccccc1,normalized growth,"S. cerevisiae deletion strains, locus YAR019C, strain CDC15, active compounds read low",0.882 (active)
same,normalized growth,"S. cerevisiae deletion strains, locus YBL105C, strain PKC1, active compounds read low",0.914
same,normalized growth,"S. cerevisiae deletion strains, locus YBR135W, strain CKS1, active compounds read low",0.903
same,normalized growth,"S. cerevisiae deletion strains, locus YBR136W, strain MEC1, active compounds read low",0.93
same,normalized growth,"S. cerevisiae deletion strains, locus YBR160W, strain CDC28, active compounds read low",0.915
same,normalized growth,"S. cerevisiae deletion strains, locus YDL017W, strain CDC7, active compounds read low",0.942
same,normalized growth,"S. cerevisiae deletion strains, locus YDL028C, strain MPS1, active compounds read low",0.972
same,normalized growth,[4],0.922
same,normalized growth,"S. cerevisiae deletion strains, locus YDL108W, strain KIN28, active compounds read low",0.94
same,normalized growth,"S. cerevisiae deletion strains, locus YDL132W, strain cdc53, active compounds read low",0.931
same,normalized growth,"S. cerevisiae deletion strains, locus YDL214C, strain PRR2, active compounds read low",0.393 (active)
same,normalized growth,"S. cerevisiae deletion strains, locus YDR052C, strain DBF4, active compounds read low",0.942
same,normalized growth,"S. cerevisiae deletion strains, locus YDR054C, strain cdc34, active compounds read low",0.904
same,normalized growth,"S. cerevisiae deletion strains, locus YDR226W, strain ADK1, active compounds read low",0.904
same,normalized growth,"S. cerevisiae deletion strains, locus YDR477W, strain SNF1, active compounds read low",0.473 (active)
same,normalized growth,"S. cerevisiae deletion strains, locus YER123W, strain YCK3, active compounds read low",0.223 (active)
same,normalized growth,"S. cerevisiae deletion strains, locus YER133W, strain GLC7, active compounds read low",0.361 (active)
same,normalized growth,"S. cerevisiae deletion strains, locus YFL009W, strain cdc4, active compounds read low",0.918
same,normalized growth,"S. cerevisiae deletion strains, locus YFL029C, strain CAK1, active compounds read low",0.885
same,normalized growth,"S. cerevisiae deletion strains, locus YFR003C, strain YPI1, active compounds read low",0.974
same,normalized growth,"S. cerevisiae deletion strains, locus YFR019W, strain FAB1, active compounds read low",0.62 (active)
same,normalized growth,"S. cerevisiae deletion strains, locus YFR028C, strain CDC14, active compounds read low",0.893
same,normalized growth,"S. cerevisiae deletion strains, locus YGR040W, strain KSS1, active compounds read low",0.443 (active)
same,normalized growth,"S. cerevisiae deletion strains, locus YGR052W, strain FMP48, active compounds read low",0.353 (active)
same,normalized growth,"S. cerevisiae deletion strains, locus YGR092W, strain DBF2, active compounds read low",0.785
same,normalized growth,[9],0.334 (active)
same,normalized growth,"S. cerevisiae deletion strains, locus YHR079C, strain IRE1, active compounds read low",0.88
same,normalized growth,"S. cerevisiae deletion strains, locus YHR082C, strain KSP1, active compounds read low",0.364 (active)
same,normalized growth,"S. cerevisiae deletion strains, locus YHR205W, strain SCH9, active compounds read low",0.47 (active)
same,normalized growth,"S. cerevisiae deletion strains, locus YIL147C, strain SLN1, active compounds read low",0.974
same,normalized growth,"S. cerevisiae deletion strains, locus YJL095W, strain BCK1, active compounds read low",0.401 (active)
same,normalized growth,"S. cerevisiae deletion strains, locus YJR016C, strain ILV3, active compounds read low",0.936
same,normalized growth,"S. cerevisiae deletion strains, locus YJR066W, strain TOR1 (second series), active compounds read low",0.438 (active)
same,normalized growth,"S. cerevisiae deletion strains, locus YJR066W, strain TOR1, active compounds read low",0.299 (active)
same,normalized growth,"S. cerevisiae deletion strains, locus YKL048C, strain ELM1, active compounds read low",0.948
same,normalized growth,"S. cerevisiae deletion strains, locus YKL101W, strain HSL1, active compounds read low",0.777
same,normalized growth,"S. cerevisiae deletion strains, locus YKL193C, strain SDS22, active compounds read low",0.871 (active)
same,normalized growth,"S. cerevisiae deletion strains, locus YKL203C, strain TOR2, active compounds read low",0.555 (active)
same,normalized growth,"S. cerevisiae deletion strains, locus YLR113W, strain HOG1, active compounds read low",0.184 (active)
same,normalized growth,"S. cerevisiae deletion strains, locus YLR133W, strain CKI1, active compounds read low",0.691 (active)
same,normalized growth,"S. cerevisiae deletion strains, locus YLR403W, strain SFP1, active compounds read low",0.748
same,normalized growth,"S. cerevisiae deletion strains, locus YML070W, strain DAK1, active compounds read low",0.433 (active)
same,normalized growth,"S. cerevisiae deletion strains, locus YMR001C, strain CDC5, active compounds read low",0.896
same,normalized growth,"S. cerevisiae deletion strains, locus YMR205C, strain PFK2 (second series), active compounds read low",0.785
same,normalized growth,"S. cerevisiae deletion strains, locus YMR277W, strain FCP1, active compounds read low",0.87 (active)
same,normalized growth,"S. cerevisiae deletion strains, locus YNL006W, strain LST8, active compounds read low",0.99
same,normalized growth,"S. cerevisiae deletion strains, locus YNL020C, strain ARK1, active compounds read low",0.874
same,normalized growth,"S. cerevisiae deletion strains, locus YNL161W, strain CBK1, active compounds read low",0.919
same,normalized growth,"S. cerevisiae deletion strains, locus YNL183C, strain NPR1, active compounds read low",0.178 (active)
same,normalized growth,"S. cerevisiae deletion strains, locus YNL207W, strain RIO2, active compounds read low",0.916
same,normalized growth,"S. cerevisiae deletion strains, locus YNL222W, strain SSU72, active compounds read low",0.915
same,normalized growth,"S. cerevisiae deletion strains, locus YOL078W, strain AVO1, active compounds read low",0.879 (active)
same,normalized growth,"S. cerevisiae deletion strains, locus YOL136C, strain PFK27, active compounds read low",0.533 (active)
same,normalized growth,"S. cerevisiae deletion strains, locus YOR061W, strain CKA2, active compounds read low",0.879
same,normalized growth,"S. cerevisiae deletion strains, locus YOR119C, strain RIO1, active compounds read low",0.442 (active)
same,normalized growth,"S. cerevisiae deletion strains, locus YOR231W, strain MKK1, active compounds read low",0.809
same,normalized growth,"S. cerevisiae deletion strains, locus YOR329C, strain SCD5, active compounds read low",0.973
same,normalized growth,"S. cerevisiae deletion strains, locus YPL153C, strain RAD53, active compounds read low",0.729
same,normalized growth,"S. cerevisiae deletion strains, locus YPL204W, strain HRR25, active compounds read low",0.706
same,normalized growth,"S. cerevisiae deletion strains, locus YPL209C, strain IPL1, active compounds read low",0.913
same,normalized growth,"S. cerevisiae deletion strains, locus YPL256C, strain CLN2, active compounds read low",0.293 (active)
same,normalized growth,"S. cerevisiae deletion strains, locus YPR025C, strain CCL1, active compounds read low",0.911
same,normalized growth,"S. cerevisiae deletion strains, locus YPR106W, strain ISR1, active compounds read low",0.921
same,normalized growth,"S. cerevisiae deletion strains, locus YPR111W, strain DBF20, active compounds read low",0.909
same,normalized growth,"S. cerevisiae deletion strains, strain NNK1, active compounds read low",0.938
same,normalized growth,"S. cerevisiae deletion strains, strain TSCII, active compounds read low",0.872 (active)
O=[N+]([O-])c1cc(Cl)ccc1S(=O)(=O)c1ccccc1,normalized growth,[1],0.987
same,normalized growth,[2],0.996
same,normalized growth,[3],0.994
same,normalized growth,[4],0.98
same,normalized growth,[5],0.999
same,normalized growth,[6],0.97
same,normalized growth,[7],0.969
same,normalized growth,[8],0.993
same,normalized growth,"S. cerevisiae deletion strains, locus YGR229C, strain SMI1, active compounds read low",0.98
same,normalized growth,[9],0.836
same,normalized growth,[10],1.02
same,normalized growth,[29],0.978
same,normalized growth,[11],0.995
same,normalized growth,[13],0.634 (active)
same,normalized growth,[14],0.996
same,normalized growth,[15],0.796
same,normalized growth,[16],0.705 (active)
same,normalized growth,[17],0.933
same,normalized growth,[18],0.998
same,normalized growth,[19],0.996
same,normalized growth,[30],0.829
same,normalized growth,[20],0.985
same,normalized growth,[21],0.955
same,normalized growth,[22],0.987
same,normalized growth,[23],0.974
same,normalized growth,[25],0.996
same,normalized growth,[26],0.958
same,normalized growth,[27],0.803
Cc1c(S(=O)(=O)c2ccc(Cl)cc2)cnc2cc(C(C)(C)C)nn12,normalized growth,[1],1.01
same,normalized growth,[2],1.02
same,normalized growth,[4],1
same,normalized growth,[5],1.03
same,normalized growth,[6],0.987
same,normalized growth,[7],1.01
same,normalized growth,[8],1.01
same,normalized growth,[9],1.07
same,normalized growth,[10],1.01
same,normalized growth,[29],1.01
same,normalized growth,[11],1.01
same,normalized growth,[13],1.03
same,normalized growth,[14],1.01
same,normalized growth,[15],1.02
same,normalized growth,[16],1.03
same,normalized growth,[17],1.01
same,normalized growth,[18],1.01
same,normalized growth,[19],0.982
same,normalized growth,[30],0.945
same,normalized growth,"S. cerevisiae deletion strains, locus YNL128W, strain TEP1, active compounds read low",1.01
same,normalized growth,[20],1
same,normalized growth,[21],1.05
same,normalized growth,[22],1.01
same,normalized growth,[23],1.05
same,normalized growth,[24],1.06
same,normalized growth,[25],1.01
same,normalized growth,[26],0.996
same,normalized growth,[27],1.06
